Values without a mark were called inactive. Records with an inconclusive call do not appear. Activity calls are given as the source filed them. Unless noted, calls follow the shape of the dose curve; as a rule, active = well fitted curve in the direction sought with a large enough effect; inconclusive = small, poorly fitted or top-dose-only effect, or another doubt; inactive = no such curve, though single readings can be large; an effect the other way counts as inactive or inconclusive.

This note sets out measurements from PubChem BioAssay (NCATS).

The target of assay [1] is Lysosomal acid glucosylceramidase (Homo sapiens) (UniProt P04062). The assay can be described thus: Glucocerebrosidase-p2 (AID 348; in the data active = potency below about 10 µM; also: potency is read from the fitted curve at half-maximal effect). The settings on record: purified GBA, blue fluorogenic substrate, 40 min. The method, boiled down: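 Compounds titrated from 0.6 nM upwards against 0.2 nM enzyme in pH 5.9 citric acid/KH2PO4, taurocholate, tween-20; blue fluorogenic substrate 80 uM, 40 min room temperature, stopped and read Ex 365/Em 440 for AC50.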
Sequence of Lysosomal acid glucosylceramidase (Homo sapiens) (P04062 whole entry, looked up): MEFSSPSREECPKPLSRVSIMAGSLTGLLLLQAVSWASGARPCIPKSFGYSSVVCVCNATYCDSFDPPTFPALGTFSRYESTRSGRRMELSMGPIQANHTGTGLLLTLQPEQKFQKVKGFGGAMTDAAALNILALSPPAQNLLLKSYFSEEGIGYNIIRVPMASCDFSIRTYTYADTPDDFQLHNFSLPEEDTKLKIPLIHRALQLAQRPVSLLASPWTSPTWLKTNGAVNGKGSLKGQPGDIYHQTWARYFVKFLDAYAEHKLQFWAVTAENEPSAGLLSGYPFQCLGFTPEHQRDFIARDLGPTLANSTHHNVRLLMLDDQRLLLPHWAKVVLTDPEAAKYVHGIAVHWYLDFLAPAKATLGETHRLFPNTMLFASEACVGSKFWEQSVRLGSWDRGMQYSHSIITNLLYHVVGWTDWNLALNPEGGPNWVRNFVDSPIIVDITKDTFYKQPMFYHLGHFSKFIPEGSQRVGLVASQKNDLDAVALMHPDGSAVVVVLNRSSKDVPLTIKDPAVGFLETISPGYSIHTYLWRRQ

The nature of assay [2]: AP1 Signaling Pathway (AID 357; active = well fitted curve in either direction with a large enough effect, not every such curve was filed as active;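 also: ME-180 reporter cells stimulated with EGF at its EC50 level; % is scaled to controls: 0 for no effect and ±100 for the full control effect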). The conditions noted are these: ME-180 AP-1-bla reporter, EGF-induced, beta-lactamase ratio, 5 h; at 7.69 µM (top of the series) unless noted. In outline: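 In this screen, ME-180 cells in Opti-MEM with 0.5% dialyzed FBS received EC50 EGF and compound titrations for 5 h. AP-1 reporter beta-lactamase was detected via CCF4 ratio, giving AC50 for positive and negative modulators.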

In assay [3] the target is Cytochrome P450 1A2 (Homo sapiens) (UniProt P05177). Nature of the assay: p450-cyp1a2 (AID 410; calls by dose curve; also: potency is read from the fitted curve at half-maximal effect). The conditions noted are these: recombinant CYP1A2, luciferin-ME demethylation, luminescence; series mostly up to 57 µM. The method, boiled down:
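20nM CYP1A2 with 100uM Luciferin-ME (at Km) in 100mM KPO4; compound preincubated 10 min, NADPH regeneration added, 60 min at room temperature. Luciferin quantified by luminescence after detection reagent; normalized to 57 uM furafylline.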

A short description of assay [4]: NFAT Signaling Pathway (AID 444; active = well fitted curve in either direction with a large enough effect, not every such curve was filed as active;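 also: carbachol stimulus at about its EC50 of 1 µM final; % is scaled to controls: 0 for no effect and ±100 for the full control effect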). The settings on record: Jurkat NFAT-bla M1, carbachol, beta-lactamase ratio, 5 h; at 7.69 µM (top of the series) unless noted. The method, boiled down: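 Read-out: CCF4 FRET ratio (460 nm/530 nm) after 1 h RT dye loading, used for %activity and AC50 from titration series. Cells: Jurkat NFAT-β-lactamase/M1 line, treated with compound plus 1 uM carbachol for 5 h, 37 °C.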

In assay [5] the target is Glucocorticoid receptor (Homo sapiens) (UniProt P04150). The assay can be described thus: GR-GFP Redistribution (AID 450;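 active = compounds whose dose series gives a full or clear partial fitted curve of increased nuclear translocation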; also: potency is read from the fitted curve at half-maximal effect). The conditions noted are these: U2OS GR-GFP nuclear translocation, laser cytometry, 2 h.
Sequence of Glucocorticoid receptor (Homo sapiens) (P04150 whole entry, looked up, the tested form may be a part): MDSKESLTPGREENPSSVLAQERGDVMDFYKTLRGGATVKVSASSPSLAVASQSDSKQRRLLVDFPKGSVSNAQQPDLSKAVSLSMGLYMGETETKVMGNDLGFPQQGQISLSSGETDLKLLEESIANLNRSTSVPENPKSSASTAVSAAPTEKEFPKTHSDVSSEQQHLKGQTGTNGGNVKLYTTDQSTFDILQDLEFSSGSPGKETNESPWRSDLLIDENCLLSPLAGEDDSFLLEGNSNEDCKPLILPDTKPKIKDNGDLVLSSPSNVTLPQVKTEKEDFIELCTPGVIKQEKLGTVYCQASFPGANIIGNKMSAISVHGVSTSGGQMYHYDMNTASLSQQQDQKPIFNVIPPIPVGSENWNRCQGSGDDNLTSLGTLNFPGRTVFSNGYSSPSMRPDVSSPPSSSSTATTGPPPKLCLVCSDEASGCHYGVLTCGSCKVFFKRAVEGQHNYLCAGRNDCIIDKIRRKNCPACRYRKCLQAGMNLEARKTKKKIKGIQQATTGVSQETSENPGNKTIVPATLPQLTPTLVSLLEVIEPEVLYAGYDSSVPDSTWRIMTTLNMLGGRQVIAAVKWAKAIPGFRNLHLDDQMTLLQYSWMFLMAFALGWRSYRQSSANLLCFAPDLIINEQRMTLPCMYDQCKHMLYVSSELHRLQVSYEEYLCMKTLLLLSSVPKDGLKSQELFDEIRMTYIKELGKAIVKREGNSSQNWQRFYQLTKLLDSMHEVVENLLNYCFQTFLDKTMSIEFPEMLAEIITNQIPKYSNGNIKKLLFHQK
Assay [6] has the same target. Nature of the assay: GR-EFC Redistribution (AID 451; calls by dose curve; also: potency is read from the fitted curve at half-maximal effect). The conditions noted are these: CHO-K1 GR-EFC translocation, beta-gal luminescence, 2 h. In outline: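 Translocation of GR-ED fusion to nuclear EA restores b-gal, read by luminescence after 1 h room-temperature detection. Engineered CHO-K1 biosensor cells, 1,000/well, exposed 2 h at 37 C to titrations up to 46 uM final.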

In assay [7] the target is Mitogen-activated protein kinase 10 (Mus musculus) (UniProt Q61831). The assay can be described thus: JNK3 AlphaScreen Assay (AID 530; active = well fitted curve in either direction with a large enough effect, not every such curve was filed as active;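 also: kinase came from lysate of stimulated human HepG2 cells; signal reports phosphorylation of biotinylated GST-cJun 1-79 at Ser73 with 10 µM ATP; % is scaled to controls: 0 for no effect and ±100 for the full control effect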). The settings on record: JNK3 lysate, c-Jun phosphorylation; series mostly up to 57.1 µM. The method, boiled down:
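Compound titrations were preincubated 15 minutes at room temperature with substrate, antibody and pre-activated JNK3-containing HepG2 lysate. Reactions were started with 10 uM ATP and stopped with EDTA-containing bead buffer for AlphaScreen detection.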
For orientation: Bead proximity is the source of the signal in Alpha formats.

The target in assay [8] is 3',5'-cyclic-AMP phosphodiesterase 4B (Homo sapiens) (UniProt Q07343). The assay can be described thus: qHTS Assay for Inhibitors of PDE-IV (AID 607; active = well fitted activation curve with a large enough effect in the main read-out, with a control signal flat, not every such curve was filed as active; also: % of control where 0% means no effect). The conditions noted are these: HEK293 ACTOne CNG channel cells, membrane potential fluorescence; series mostly up to 22.9 µM. In outline:
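Live HEK293 cells with a modified cyclic nucleotide-gated (CNG) channel report intracellular cAMP via membrane-potential dye fluorescence (ex 535/em 590 nm). Endogenous PDE-IV was targeted. Compounds were tested at up to 22.9 uM final; RO 20-1724 100 uM served as control.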
A general note: Quantitative high-throughput screening tests each substance at several concentrations.

Assay [9] has as its target Cytochrome P450 3A4 (Homo sapiens) (UniProt P08684). Nature of the assay: qHTS Assay for Inhibitors and Substrates of Cytochrome P450 3A4 (AID 884). Also: nearly all actives have a fitted effect of over 50% in size. Also: potency is read from the fitted curve at half-maximal effect. The settings on record: recombinant CYP3A4, Luciferin-PPXE luminescence; series mostly up to 57.1 µM. In outline:
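20 nM human CYP3A4 with 25 uM Luciferin-PPXE (at KM) in 200 mM KPO4, preincubated 10 min with compound; NADPH regeneration started a 60 min RT reaction. Luciferin detected by luminescence, normalized to 57 uM ketoconazole as full inhibition.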

Assay [10] shares this target. The assay can be described thus: qHTS Assay for Activators of Cytochrome P450 3A4 (AID 885). Also: nearly all actives have a fitted effect of over 65% in size. The conditions noted are these: recombinant CYP3A4, Luciferin-PPXE luminescence, 60 min; series mostly up to 57.1 µM. In outline:
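Quantitative HTS format: compounds preincubated with 20nM human CYP3A4 and Luciferin-PPXE substrate at KM, reaction started by NADPH regeneration, stopped after 60 min, luciferase luminescence read 20 min later.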

Assay [11] deals with Dual specificity protein kinase CLK4 (Homo sapiens) (UniProt Q9HAZ1). The assay can be described thus: qHTS Assay for Inhibitors of CDC-like Kinase 4 (Kinase-Glo Assay) (AID 1770). Also: nearly all actives have a fitted effect of over 65% in size. Also: potency is read from the fitted curve at half-maximal effect. The settings on record: recombinant Clk4, Kinase-Glo ATP depletion luminescence; series mostly up to 66.7 µM. The method, boiled down: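 25 nM Clk4 with 100 uM RS repeat peptide and 1 uM ATP (final) in Tris pH7.5, 10 mM MgCl2, 4.5 h at room temperature. Remaining ATP measured by Kinase-Glo luciferase luminescence.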
Sequence of Dual specificity protein kinase CLK4 (Homo sapiens) (Q9HAZ1 whole entry, looked up): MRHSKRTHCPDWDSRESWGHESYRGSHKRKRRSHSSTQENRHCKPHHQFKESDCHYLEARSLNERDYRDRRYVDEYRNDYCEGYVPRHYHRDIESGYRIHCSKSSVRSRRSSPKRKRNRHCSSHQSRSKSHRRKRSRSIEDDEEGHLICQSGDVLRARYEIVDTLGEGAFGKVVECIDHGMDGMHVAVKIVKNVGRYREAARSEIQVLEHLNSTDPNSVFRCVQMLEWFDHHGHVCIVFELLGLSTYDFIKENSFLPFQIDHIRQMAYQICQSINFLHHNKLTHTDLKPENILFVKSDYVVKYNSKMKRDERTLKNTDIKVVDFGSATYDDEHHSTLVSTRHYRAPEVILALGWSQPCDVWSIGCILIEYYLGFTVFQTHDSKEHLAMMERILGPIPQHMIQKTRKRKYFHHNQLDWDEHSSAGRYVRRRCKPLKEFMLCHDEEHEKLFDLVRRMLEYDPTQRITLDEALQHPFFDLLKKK

Assay [12] shares this target. Nature of the assay: qHTS Assay for Inhibitors of CDC-like Kinase 4 (ADP-Glo Assay) (AID 1771). Also: nearly all actives have a fitted effect of over 70% in size. Also: potency is read from the fitted curve at half-maximal effect. The conditions noted are these: recombinant CLK4, ADP-Glo luminescence; series mostly up to 80 µM. In outline: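 25 nM Clk4 with 100 uM RS repeat peptide and 1 uM ATP (final) in buffer with 2 mM MgCl2, 0.5 mM EGTA, 2.5 mM DTT, 0.01% Triton X-100; 1 h at room temperature; ADP-Glo luminescence for ADP formed.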

Assay [13] shares this target. The assay can be described thus: qHTS Assay for Inhibitors of CDC-like Kinase 4 (ADP-FP Assay) (AID 1795). Also: nearly all actives have a fitted effect of over 60% in size. Also: potency is read from the fitted curve at half-maximal effect. The conditions noted are these: Transcreener ADP fluorescence polarization; series mostly up to 50 µM. In outline:
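Recombinant Clk4 (6.25 nM) phosphorylated 100 uM RS repeat peptide with 1 uM ATP in 25 mM Tris pH 7.5, 10 mM MgCl2, 0.5 mM EGTA, 2.5 mM DTT, 0.01% Triton X-100 for 1 h. ADP was detected by Transcreener ADP2 competitive fluorescence polarization after 30 min at room temperature.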

The target of assay [14] is Ubiquitin carboxyl-terminal hydrolase 1 (Homo sapiens) (UniProt O94782). The assay can be described thus: Inhibitors of USP1/UAF1: Pilot qHTS (AID 504865). Also: nearly all actives have a fitted effect of over 35% in size. Also: potency is read from the fitted curve at half-maximal effect. The conditions noted are these: purified USP1/UAF1, Ub-rhodamine cleavage fluorescence; series mostly up to 54.9 µM. The method, boiled down: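 USP1/UAF1 complex at 1 nM preincubated 15 min at room temperature with compound, then Ub-Rho substrate added at 150 nM final. Fluorescence (480/540 nm) read kinetically in 50 mM HEPES pH 7.8, 0.5 mM EDTA, 1 mM TCEP, 0.1 mg/ml BSA, 0.01% Tween-20.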
Sequence of Ubiquitin carboxyl-terminal hydrolase 1 (Homo sapiens) (O94782 whole entry, looked up): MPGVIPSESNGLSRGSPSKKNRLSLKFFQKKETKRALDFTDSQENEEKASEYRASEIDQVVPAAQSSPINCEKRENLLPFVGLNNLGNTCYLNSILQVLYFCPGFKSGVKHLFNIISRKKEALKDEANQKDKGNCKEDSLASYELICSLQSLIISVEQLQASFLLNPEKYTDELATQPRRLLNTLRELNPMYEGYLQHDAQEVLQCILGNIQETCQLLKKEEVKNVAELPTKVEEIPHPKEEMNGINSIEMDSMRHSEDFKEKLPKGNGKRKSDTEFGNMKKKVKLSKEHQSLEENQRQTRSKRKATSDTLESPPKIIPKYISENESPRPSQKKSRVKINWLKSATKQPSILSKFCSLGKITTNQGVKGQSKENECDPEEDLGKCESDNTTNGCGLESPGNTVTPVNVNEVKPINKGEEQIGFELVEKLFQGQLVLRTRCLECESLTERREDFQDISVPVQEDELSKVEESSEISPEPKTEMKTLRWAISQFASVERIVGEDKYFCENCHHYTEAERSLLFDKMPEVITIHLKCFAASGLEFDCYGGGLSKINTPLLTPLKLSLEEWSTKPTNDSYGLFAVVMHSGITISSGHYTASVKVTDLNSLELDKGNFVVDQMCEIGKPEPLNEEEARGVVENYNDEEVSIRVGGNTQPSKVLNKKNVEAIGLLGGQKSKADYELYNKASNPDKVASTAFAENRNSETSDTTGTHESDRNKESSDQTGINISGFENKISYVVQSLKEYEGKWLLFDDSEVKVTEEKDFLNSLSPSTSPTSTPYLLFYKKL

Assay [15] is described as follows: Primary qHTS for small molecule stabilizers of the endoplasmic reticulum resident proteome: Secreted ER Calcium Modulated Protein (SERCaMP) assay (AID 1508630). Also: % is scaled to controls: 0 for no effect and ±100 for the full control effect. The conditions noted are these: SH-SY5Y GLuc-SERCaMP (Gaussia luciferase released on ER calcium loss) secretion, thapsigargin, luminescence; series mostly up to 38.4 µM. The method, boiled down:
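GLuc-SERCaMP-expressing SH-SY5Y cells, pretreated 16 h with compound, are challenged with thapsigargin to empty ER calcium stores; after 4 h, coelenterazine is added directly to the medium and luminescence is imaged.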

Assay [16] in a line: Stat Signaling Pathway (AID 446; active = well fitted curve in either direction with a large enough effect, not every such curve was filed as active). The settings on record: ME-180 SIE beta-lactamase reporter, IL-6 stimulated, 5 h; at 7.69 µM (top of the series) unless noted. In outline: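 IL-6/STAT signaling read in ME-180 cells via an SIE beta-lactamase reporter. Stimulus was 40 pM IL-6 (its AC50) for 5 hrs, so both activation and inhibition register.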
For assay [17], the target named is Cytochrome P450 2D6 (Homo sapiens) (UniProt P10635). Nature of the assay: qHTS Assay for Inhibitors and Substrates of Cytochrome P450 2D6 (AID 891). Also: potency is read from the fitted curve at half-maximal effect; nearly all actives have a fitted effect of over 60% in size. The settings on record: recombinant CYP2D6, luciferin-ME EGE luminescence; series mostly up to 57.1 µM. The method, boiled down:
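Human CYP2D6 (5 nM) with 30 uM Luciferin-ME EGE (at Km) in 100 mM KPO4, compound preincubated 10 min, then NADPH regeneration system for 60 min at room temperature. Luciferin read by luminescence; normalized to 1.43 uM quinidine.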

The nature of assay [18]: qHTS Assay for Identification of Small Molecule Agonists for Hypoxia Response Element Signaling Pathway (AID 914; active = well fitted activation curve with a large enough effect in the signal ratio, with a control signal flat, not every such curve was filed as active; the % refers to the signal ratio; also: potency is read from the fitted curve at half-maximal effect; as to activation: % of control where 0% means no effect). The conditions noted are these: ME-180 (cervical carcinoma) HRE-bla reporter, beta-lactamase ratio, CoCl2, 17 h; activation: active compounds read high. In outline:
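HRE-bla ME-180 cells with beta-lactamase reporter under hypoxia response element, compounds with EC50 CoCl2 for 17 hours at 37 C. CCF4 substrate, 460nm/530nm emission ratio gave %Activity; AC50 from titration series.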

Sequence of Cytochrome P450 3A4 (Homo sapiens) (P08684 whole entry, looked up): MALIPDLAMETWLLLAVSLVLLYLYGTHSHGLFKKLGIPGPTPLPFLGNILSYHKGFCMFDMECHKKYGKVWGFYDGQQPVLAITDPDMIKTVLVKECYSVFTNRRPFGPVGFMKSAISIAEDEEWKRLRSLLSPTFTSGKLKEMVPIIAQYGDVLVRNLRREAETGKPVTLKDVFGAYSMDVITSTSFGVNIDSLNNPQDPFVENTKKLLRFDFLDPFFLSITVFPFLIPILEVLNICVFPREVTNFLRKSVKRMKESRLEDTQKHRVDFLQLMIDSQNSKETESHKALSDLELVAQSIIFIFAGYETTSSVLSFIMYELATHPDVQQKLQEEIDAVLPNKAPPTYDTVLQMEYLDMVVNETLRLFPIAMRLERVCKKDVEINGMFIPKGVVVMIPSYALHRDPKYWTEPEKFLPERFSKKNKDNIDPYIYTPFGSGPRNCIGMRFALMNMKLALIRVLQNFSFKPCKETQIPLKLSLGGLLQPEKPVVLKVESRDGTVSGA
Sequence of Cytochrome P450 1A2 (Homo sapiens) (P05177 whole entry, looked up): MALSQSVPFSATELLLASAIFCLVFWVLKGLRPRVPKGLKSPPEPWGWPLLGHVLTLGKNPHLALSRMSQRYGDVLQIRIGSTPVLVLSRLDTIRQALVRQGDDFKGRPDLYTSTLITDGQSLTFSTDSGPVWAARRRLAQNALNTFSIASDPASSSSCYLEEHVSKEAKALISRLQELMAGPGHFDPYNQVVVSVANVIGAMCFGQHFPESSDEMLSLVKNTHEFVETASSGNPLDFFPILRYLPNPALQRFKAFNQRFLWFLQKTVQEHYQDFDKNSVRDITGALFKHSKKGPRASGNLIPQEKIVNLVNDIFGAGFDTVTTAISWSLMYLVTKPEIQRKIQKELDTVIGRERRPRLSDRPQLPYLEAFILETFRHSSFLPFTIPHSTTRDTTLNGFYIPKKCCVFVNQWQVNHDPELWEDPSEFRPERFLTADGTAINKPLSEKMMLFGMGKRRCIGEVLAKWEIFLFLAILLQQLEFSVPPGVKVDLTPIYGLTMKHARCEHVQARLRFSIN
Sequence of 3',5'-cyclic-AMP phosphodiesterase 4B (Homo sapiens) (Q07343 whole entry, looked up): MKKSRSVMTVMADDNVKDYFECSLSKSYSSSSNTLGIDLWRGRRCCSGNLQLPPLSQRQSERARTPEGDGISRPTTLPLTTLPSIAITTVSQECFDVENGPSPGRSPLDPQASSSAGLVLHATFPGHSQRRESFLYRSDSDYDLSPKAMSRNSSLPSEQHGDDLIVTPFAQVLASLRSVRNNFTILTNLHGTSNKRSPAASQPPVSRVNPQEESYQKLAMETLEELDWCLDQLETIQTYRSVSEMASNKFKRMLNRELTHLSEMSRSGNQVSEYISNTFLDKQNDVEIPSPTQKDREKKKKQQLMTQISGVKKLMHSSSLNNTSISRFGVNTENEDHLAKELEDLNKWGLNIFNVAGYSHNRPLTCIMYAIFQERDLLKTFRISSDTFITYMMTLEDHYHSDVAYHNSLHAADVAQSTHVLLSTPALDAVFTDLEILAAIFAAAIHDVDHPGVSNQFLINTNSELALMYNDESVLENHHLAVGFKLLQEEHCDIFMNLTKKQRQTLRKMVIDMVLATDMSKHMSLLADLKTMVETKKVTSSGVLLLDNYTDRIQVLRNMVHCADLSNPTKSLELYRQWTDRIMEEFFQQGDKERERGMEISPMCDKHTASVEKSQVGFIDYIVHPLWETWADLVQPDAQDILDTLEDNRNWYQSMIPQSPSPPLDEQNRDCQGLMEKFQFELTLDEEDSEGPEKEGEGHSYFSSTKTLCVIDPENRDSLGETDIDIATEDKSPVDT
Sequence of Cytochrome P450 2D6 (Homo sapiens) (P10635 whole entry, looked up): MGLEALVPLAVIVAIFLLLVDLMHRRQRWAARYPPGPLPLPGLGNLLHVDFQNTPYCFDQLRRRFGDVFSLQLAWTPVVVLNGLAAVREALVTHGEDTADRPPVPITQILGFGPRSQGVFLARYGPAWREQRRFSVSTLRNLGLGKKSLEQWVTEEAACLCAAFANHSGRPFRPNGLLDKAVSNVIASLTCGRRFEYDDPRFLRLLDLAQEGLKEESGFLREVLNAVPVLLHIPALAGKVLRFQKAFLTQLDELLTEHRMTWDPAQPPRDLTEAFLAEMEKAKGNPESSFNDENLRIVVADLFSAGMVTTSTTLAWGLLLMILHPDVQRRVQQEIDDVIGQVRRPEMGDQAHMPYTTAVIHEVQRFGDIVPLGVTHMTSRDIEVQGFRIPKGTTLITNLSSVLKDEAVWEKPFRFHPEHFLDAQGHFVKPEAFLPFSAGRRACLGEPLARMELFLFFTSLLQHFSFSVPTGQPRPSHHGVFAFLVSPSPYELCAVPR

With `COc1ncc2nc(-c3cccs3)c(=O)n(Cc3ccc(F)cc3)c2n1`, the Potency in assay [1] is over 11.4 µM; in assay [3], 3.16 µM (active); in assay [5], over 9.22 µM; in [6] it was over 46 µM; in assay [9], 3.16 µM (active). Besides, the activity change, negative = inhibition in assay [2] is 22.6%; in assay [4], 8.73%. Further, the Potency result in [7], in assay [8], in assay [10], in assay [11], in assay [12] and in assay [13] was “inactive” in each case. Further, the Potency entry in [14] is “inactive”. Further, the result in assay [15] was inactive.
Consider `c1cncc(-c2nc(NCc3cccs3)c3ccccc3n2)c1`, for which the Potency in assay [1] was over 11.4 µM; in assay [3] it was 0.316 µM (active); in [5], over 46 µM; in assay [6] it was over 46 µM; in assay [9] it was 2 µM (active); in [17] it was 6.31 µM (active). The Potency in [11] was 1.58 µM (active); in assay [12], 1.26 µM (active); in assay [13], 2 µM (active). For the same compound, in assay [2], the activity change, negative = inhibition was -18.5%. Also, the activity, negative = inhibition in assay [16] is 1.18%. Also, the Potency entry in assay [7], in assay [10] and in assay [14] was “inactive” in each case. In assay [15], the outcome was inactive.
On to `Cc1cccc(CNc2ncncc2-c2ccccc2Cl)c1`, for which the Potency in assay [1] is over 11.4 µM; in assay [3], 3.16 µM (active); in assay [5], over 46 µM; in assay [6] it was over 46 µM; in assay [9], 0.199 µM (active); in [17], 2 µM (active). In addition, in [2], the activity change, negative = inhibition is -12.3%. In [16], the activity, negative = inhibition was -14.1%. The Potency result in [7], in assay [10], in assay [11], in assay [12], in assay [13] and in assay [14] was “inactive” each time. Moreover, in assay [18], the activation is -10.3%. In addition, the result in assay [15] was inactive.
As to `Cn1cc(-c2nc3cnc(N4CCNCC4)nc3n(-c3ccccc3)c2=O)c2ccccc21`, the Potency in assay [1] was over 11.4 µM; in assay [3] it was 15.8 µM (active); in assay [5] it was over 9.22 µM; in assay [6], over 46 µM; in assay [18], 3.98 µM (active). For the same compound, the activity change, negative = inhibition in assay [2] was 22.4%; in [4], 24.6%. For the same compound, the Potency entry in [8], in assay [11], in assay [12], in [13] and in assay [14] was “inactive” each time. Moreover, the result in [15] was inactive.
As for `CCNc1ncc2nc(-c3cccs3)c(=O)n(Cc3ccc(F)cc3)c2n1`, the Potency was over 11.4 µM in assay [1]; 10 µM (active) in [3]; over 9.22 µM in [5]; over 46 µM in [6]; 20 µM (active) in assay [14]. For the same compound, the activity change, negative = inhibition in assay [2] is 24.9%; in assay [4] it was -12.4%. The Potency entry in [8], in assay [10], in [11], in [12] and in [13] was “inactive” in each case. For the same compound, the outcome in assay [15] was inactive.
Turning to `Cn1c(=O)c(-c2ccc(F)cc2)nc2cnc(N3CCOCC3)nc21`, the Potency in [1] is over 11.4 µM; in [3], 2.51 µM (active); in assay [5], over 9.22 µM; in assay [6], over 46 µM; in assay [18] it was 2.51 µM (active). For the same compound, the activity change, negative = inhibition in [2] is 14.8%; in assay [4] it was 24.2%. For the same compound, the Potency result in assay [7], in [8], in assay [9], in assay [11], in assay [12] and in [13] was “inactive” each time. For the same compound, the Potency result in assay [14] was “inactive”. Moreover, the result in [15] was inactive.
